Laboratory results from the supplement of paper PMC11732987, “Enantioselective OTUD7B fragment discovery through chemoproteomics screening and high-throughput optimisation” (Communications Chemistry, 2025).

Key:
Test in all cases: log2 ratio of Biotin-Ahx-Ub-VS probe labelling (fragment/DMSO); higher = less target engagement (more negative = stronger competition), active = hit call of the paper (q ≤ 0.05, log2 ratio ≤ -1)
Conditions in all cases: compound concentration: 200 uM; treatment time: 3 h
USP34 = USP34 (UniProt Q70CQ2)
Outline: (§1)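 Labelling with Biotin-Ahx-Ub-VS (0.5 µM final, 1 h) followed a 3 h triplicate treatment of HEK293T lysate (495 µg per sample, Tris/CHAPS/IGEPAL buffer with protease inhibitors) with fragment at 200 µM or vehicle. Labelled DUBs were NeutrAvidin-enriched, digested with LysC and trypsin, and run by diaPASEF LC-MS/MS. The values, average log2 fragment/vehicle ratios by unpaired t-test, come from global-median-normalised Spectronaut label-free quantities. Proteins with ≥2 unique peptides were used.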

USP36 = biological target: T1, USP36 (UniProt Q9P275)
T1 sequence (whole entry): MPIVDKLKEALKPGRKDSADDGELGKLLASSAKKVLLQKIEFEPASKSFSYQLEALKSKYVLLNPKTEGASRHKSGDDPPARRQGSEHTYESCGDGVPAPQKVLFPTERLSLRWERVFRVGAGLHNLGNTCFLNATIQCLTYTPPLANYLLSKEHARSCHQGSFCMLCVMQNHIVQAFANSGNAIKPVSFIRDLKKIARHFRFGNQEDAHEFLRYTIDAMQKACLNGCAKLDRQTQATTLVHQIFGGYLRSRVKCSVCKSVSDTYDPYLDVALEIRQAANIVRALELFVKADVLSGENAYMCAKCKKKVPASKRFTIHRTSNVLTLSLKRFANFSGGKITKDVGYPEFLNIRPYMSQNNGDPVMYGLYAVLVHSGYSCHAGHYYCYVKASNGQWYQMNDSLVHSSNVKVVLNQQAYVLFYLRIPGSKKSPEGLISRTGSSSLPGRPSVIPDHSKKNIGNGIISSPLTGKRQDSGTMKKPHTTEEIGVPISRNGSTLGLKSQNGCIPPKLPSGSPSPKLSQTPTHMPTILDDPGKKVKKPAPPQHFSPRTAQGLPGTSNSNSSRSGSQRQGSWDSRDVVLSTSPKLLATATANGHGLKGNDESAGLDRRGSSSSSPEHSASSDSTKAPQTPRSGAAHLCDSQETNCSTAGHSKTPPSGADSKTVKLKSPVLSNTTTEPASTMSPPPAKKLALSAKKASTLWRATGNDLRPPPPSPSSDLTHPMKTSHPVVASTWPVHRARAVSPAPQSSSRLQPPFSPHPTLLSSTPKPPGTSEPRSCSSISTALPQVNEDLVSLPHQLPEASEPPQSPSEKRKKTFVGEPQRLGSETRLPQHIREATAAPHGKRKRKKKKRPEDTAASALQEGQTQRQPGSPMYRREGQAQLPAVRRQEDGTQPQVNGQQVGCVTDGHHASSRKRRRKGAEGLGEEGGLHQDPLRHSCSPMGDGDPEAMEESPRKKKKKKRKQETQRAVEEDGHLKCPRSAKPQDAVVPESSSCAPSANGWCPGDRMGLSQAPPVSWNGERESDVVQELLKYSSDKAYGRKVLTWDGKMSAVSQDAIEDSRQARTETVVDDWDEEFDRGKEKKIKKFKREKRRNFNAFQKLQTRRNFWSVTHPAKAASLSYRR
Outline: as §1

USP38 = biological target: T2, USP38 (UniProt Q8NB14)
T2 sequence (whole entry): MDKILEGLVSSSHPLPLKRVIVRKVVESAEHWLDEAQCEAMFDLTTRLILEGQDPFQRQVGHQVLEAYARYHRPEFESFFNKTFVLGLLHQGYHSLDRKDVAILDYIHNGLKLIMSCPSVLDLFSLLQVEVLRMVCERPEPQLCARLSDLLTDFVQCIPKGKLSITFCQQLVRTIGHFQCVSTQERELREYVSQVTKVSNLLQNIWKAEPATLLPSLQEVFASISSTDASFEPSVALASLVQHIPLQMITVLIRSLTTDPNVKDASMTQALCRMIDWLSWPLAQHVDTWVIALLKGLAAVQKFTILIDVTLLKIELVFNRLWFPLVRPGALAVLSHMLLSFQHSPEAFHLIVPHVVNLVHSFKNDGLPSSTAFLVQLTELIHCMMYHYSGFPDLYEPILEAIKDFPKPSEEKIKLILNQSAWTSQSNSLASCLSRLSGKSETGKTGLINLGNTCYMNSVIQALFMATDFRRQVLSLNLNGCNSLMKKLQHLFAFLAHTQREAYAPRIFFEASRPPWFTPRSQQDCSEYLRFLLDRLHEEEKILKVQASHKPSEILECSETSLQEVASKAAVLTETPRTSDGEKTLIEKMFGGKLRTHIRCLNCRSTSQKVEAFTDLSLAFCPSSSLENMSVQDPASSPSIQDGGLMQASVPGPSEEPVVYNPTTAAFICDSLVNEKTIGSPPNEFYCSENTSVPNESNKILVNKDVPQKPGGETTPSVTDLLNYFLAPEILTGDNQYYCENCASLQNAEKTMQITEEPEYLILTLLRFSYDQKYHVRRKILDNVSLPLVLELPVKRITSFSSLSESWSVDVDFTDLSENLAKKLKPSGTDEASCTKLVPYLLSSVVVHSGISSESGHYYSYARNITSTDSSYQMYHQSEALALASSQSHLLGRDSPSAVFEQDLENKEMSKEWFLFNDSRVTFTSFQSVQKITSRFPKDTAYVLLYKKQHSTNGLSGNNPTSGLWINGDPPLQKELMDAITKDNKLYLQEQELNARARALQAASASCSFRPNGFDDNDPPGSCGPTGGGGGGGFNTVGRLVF
Outline: as §1

USP39 = biological target: T3, USP39 (UniProt Q53GS9)
T3 sequence (whole entry): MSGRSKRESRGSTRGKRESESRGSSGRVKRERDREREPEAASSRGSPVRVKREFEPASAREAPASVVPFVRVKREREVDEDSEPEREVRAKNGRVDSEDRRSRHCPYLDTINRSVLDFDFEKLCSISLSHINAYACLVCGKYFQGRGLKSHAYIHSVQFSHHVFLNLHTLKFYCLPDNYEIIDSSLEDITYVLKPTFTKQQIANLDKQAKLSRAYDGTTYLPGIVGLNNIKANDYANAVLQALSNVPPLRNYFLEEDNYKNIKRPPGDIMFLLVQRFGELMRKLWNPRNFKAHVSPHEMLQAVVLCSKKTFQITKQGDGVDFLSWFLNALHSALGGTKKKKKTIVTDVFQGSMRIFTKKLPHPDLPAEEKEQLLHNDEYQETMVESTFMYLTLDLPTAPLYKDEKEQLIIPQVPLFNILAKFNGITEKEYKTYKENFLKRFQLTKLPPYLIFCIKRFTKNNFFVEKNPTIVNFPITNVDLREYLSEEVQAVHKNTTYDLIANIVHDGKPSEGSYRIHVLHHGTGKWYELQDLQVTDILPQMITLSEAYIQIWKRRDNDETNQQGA
Outline: as §1

USP4 = biological target: T4, USP4 (UniProt Q13107)
T4 sequence (whole entry): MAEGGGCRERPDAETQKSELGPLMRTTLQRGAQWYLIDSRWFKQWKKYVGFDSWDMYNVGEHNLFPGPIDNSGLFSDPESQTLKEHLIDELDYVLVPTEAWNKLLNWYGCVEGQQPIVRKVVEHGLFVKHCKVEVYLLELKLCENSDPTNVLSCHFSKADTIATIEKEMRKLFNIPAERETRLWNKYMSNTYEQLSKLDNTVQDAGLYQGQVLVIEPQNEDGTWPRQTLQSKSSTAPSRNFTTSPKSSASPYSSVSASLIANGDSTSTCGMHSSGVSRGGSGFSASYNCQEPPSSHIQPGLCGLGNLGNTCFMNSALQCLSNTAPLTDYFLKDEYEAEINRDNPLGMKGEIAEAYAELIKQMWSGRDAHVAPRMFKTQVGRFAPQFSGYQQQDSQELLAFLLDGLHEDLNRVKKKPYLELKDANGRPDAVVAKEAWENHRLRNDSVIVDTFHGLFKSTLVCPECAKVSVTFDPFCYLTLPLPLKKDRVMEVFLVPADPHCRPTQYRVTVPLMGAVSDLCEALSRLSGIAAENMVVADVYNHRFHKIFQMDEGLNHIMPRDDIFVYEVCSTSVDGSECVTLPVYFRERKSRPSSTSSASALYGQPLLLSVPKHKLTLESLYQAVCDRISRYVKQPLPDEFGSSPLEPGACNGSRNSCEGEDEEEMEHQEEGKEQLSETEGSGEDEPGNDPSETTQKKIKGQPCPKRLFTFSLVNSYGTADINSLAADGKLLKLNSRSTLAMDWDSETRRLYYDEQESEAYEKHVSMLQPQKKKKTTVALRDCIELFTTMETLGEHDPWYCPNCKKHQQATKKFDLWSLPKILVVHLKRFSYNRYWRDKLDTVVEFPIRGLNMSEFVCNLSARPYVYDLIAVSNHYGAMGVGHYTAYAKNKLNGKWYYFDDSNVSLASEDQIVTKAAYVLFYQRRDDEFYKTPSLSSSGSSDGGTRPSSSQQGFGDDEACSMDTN
Outline: as §1

Measured: log2 ratio of Biotin-Ahx-Ub-VS probe labelling

USP34, sequence (Q70CQ2 whole entry, the tested form may be a part): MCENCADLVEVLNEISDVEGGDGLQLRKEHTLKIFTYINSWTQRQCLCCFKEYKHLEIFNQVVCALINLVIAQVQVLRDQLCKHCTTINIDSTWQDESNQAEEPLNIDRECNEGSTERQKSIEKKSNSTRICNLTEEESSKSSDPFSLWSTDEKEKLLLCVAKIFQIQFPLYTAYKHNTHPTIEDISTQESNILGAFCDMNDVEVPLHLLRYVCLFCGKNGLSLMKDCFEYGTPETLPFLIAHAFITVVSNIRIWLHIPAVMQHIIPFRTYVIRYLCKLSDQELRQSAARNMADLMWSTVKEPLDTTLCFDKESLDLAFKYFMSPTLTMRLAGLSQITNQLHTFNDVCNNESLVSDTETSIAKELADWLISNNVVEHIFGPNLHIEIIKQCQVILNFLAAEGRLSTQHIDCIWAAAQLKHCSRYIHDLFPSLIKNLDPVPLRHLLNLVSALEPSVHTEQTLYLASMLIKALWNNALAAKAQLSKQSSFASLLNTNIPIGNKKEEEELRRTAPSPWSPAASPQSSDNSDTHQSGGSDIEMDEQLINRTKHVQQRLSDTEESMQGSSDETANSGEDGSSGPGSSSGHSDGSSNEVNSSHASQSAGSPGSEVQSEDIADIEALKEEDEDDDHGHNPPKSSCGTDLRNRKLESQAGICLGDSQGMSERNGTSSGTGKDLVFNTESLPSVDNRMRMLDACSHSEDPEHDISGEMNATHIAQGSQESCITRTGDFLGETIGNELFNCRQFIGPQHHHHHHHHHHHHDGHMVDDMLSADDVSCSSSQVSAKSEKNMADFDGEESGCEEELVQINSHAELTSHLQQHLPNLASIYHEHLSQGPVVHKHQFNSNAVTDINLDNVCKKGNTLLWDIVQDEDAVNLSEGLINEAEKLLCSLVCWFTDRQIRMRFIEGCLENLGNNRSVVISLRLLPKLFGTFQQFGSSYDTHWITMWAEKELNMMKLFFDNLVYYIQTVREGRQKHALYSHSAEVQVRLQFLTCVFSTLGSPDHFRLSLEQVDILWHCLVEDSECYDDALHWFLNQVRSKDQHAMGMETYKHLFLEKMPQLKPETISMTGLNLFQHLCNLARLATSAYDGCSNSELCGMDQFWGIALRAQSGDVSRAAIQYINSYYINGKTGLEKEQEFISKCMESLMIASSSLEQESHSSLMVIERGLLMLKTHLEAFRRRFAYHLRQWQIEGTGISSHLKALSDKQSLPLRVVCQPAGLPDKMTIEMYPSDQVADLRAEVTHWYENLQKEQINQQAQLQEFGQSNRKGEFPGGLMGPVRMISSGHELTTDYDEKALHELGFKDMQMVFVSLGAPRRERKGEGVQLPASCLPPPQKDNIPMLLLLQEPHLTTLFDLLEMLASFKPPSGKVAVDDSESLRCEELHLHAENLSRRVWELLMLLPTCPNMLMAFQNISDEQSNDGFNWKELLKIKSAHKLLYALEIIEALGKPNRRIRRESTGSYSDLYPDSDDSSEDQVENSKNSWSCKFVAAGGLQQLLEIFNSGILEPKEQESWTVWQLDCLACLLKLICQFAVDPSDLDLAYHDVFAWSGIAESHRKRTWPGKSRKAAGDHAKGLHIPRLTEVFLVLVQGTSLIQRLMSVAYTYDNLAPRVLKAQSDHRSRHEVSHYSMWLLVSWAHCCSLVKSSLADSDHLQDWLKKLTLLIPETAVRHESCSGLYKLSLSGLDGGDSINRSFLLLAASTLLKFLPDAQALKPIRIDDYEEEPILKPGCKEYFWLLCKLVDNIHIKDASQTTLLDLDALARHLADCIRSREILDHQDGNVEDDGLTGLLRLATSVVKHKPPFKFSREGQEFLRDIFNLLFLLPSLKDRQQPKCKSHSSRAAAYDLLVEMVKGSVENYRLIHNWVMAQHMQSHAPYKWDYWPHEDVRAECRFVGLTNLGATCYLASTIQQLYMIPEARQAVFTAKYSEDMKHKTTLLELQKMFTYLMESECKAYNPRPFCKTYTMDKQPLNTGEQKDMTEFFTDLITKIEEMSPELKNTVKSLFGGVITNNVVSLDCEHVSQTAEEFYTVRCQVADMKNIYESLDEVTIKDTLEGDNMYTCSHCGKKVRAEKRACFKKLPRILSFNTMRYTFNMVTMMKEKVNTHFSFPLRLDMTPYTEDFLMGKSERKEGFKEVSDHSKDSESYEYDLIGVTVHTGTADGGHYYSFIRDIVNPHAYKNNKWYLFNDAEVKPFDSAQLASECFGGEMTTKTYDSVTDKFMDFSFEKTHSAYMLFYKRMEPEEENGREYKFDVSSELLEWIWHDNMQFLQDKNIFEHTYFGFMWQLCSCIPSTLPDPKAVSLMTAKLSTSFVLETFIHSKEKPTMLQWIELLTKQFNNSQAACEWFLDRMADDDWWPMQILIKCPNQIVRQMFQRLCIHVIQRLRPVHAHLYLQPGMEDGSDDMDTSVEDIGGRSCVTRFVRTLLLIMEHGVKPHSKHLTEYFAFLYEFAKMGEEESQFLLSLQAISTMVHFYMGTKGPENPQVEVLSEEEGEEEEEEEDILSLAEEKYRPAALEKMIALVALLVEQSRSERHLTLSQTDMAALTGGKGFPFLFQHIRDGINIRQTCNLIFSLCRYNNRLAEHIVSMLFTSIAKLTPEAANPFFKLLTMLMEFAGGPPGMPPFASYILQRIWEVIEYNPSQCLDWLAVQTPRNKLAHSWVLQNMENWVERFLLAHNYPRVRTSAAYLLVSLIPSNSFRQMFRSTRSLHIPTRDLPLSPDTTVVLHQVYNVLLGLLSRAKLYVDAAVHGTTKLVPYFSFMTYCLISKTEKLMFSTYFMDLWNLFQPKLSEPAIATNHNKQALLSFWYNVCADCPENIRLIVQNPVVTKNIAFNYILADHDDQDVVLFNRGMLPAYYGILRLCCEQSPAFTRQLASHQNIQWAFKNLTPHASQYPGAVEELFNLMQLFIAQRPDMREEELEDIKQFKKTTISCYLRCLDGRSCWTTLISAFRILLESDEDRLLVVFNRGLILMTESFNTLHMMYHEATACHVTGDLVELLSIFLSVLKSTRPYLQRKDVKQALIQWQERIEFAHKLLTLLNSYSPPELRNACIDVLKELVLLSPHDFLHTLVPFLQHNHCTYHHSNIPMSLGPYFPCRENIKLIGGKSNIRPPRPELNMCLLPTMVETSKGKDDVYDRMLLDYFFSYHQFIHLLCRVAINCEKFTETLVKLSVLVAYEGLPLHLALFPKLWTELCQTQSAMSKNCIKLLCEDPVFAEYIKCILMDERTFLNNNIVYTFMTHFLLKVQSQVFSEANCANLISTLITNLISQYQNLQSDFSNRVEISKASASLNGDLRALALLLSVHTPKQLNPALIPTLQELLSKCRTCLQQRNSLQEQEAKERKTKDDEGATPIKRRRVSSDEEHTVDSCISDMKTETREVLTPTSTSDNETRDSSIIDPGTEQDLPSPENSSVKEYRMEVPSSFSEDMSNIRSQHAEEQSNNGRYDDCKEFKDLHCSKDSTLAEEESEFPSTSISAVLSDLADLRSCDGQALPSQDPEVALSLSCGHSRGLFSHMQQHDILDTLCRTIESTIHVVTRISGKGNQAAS

Cc1cccc2nc(CCNC(=O)CCl)cn12.Cl
inactive: USP34 -0.19 | USP36 -0.179 | USP38 -0.0583 | USP39 0.203 | USP4 -0.184
